# Activity calls are given as the source filed them. How the source made its calls: active means hit-call score of the fitted dose curve at least 0.9, where 1 is the maximum; inactive means score below 0.9.
# Read-out: Monocyte Chemoattractant Protein-1 (MCP1), CCL2 (gene 6347)
# Assay: BSK_3C_MCP1: BioMAP Diversity Plus: 3C Assay for Monocyte Chemoattractant Protein-1 (MCP1) Biomarker Activity (AID 2283017)
# Conditions: primary human endothelial cells (HUVEC); actives raise or lower the signal
# Protocol: BSK_3C is a cell-based, multiplexed-readout assay that uses umbilical vein endothelium, a human vascular primary cell, with measurements taken at 24 hours after chemical dosing in a 96-well plate.BSK_3C_MCP1 is an assay component measured in the BSK_3C assay. It measures MCP-1 antibody related to regulation of gene expression using ELISA technology.Data from the assay component BSK_3C_MCP1 was analyzed into 1 assay endpoint. This assay endpoint, BSK_3C_MCP1, was analyzed with bidirectional fitting relative to DMSO as the negative control and baseline of activity. Using a type of binding reporter, gain or loss-of-signal activity can be used to understand changes in the signaling as they relate to the gene CCL2. Furthermore, this assay endpoint can be referred to as a primary readout, because this assay has produced multiple assay endpoints where this one serves a signaling function. To generalize the intended target to other relatable targets, this assay endpoint is annotated to the cytokine intended target family, where the subfamily is chemotactic factor.
# The levels of cell surface (or secreted, indicated by the prefix "s") biomarker endpoints were measured by ELISA. Overt cytotoxicity to cells in confluent adherent cultures (all systems other than the BT system) was assessed by measuring total protein levels using sulforhodamine B (SRB) staining in parallel cultures at the time of biomarker measurements, indicated as SRB endpoints. For proliferation assays for adherent cell types, individual cell types are cultured at sub-confluence and relative cell numbers quantified by SRB staining at time points optimized for each system (48 h: 3C and CASM3C systems; 72 h: BT and HDF3CGF systems; 96 h: SAg system). SRB was performed by staining cells with 0.1% SRB after fixation with 10% TCA and reading wells at 560 nm.Viability and proliferation of PBMC (T cells) was quantified by Alamar Blue reduction for the SAg and BT systems. For PBMC viability (referred to as PBMC Cytotoxicity within the assay endpoint names), cells were plated (75,000/well in a 96-well plate) and then chemical samples added for 1 h before addition of activators, SEB and TSST-1 (20 ng/mL final concentration each). Cells were incubated for 90 h. Then, Alamar Blue (20 uL/well) (Invitrogen, Cat DAL1100) was added for 6 h, and the plates were read with a fluorescence microplate reader at 546/580 nm (excitation/emission). For PBMC proliferation, cells were plated and activated as above but incubated for only 16 h prior to addition of Alamar Blue. Plates were read after 6 h.
Compound,outcome,AC50
CCCCCCCC/C=C\CCCCCCCC(=O)OC[C@@H](O)[C@H]1OC[C@H](O)[C@H]1O,inactive,
NCC(F)(F)C(F)(F)C(F)(F)C(F)(F)F,inactive,
O=S(=O)(O)c1ccc(N=Nc2c(O)ccc3cc(S(=O)(=O)O)ccc23)cc1,inactive,
Cc1nc(-c2ccccn2)ncc1C(=O)Nn1cc(C)c2cc(F)ccc21,inactive,
FC(F)=C(F)C(F)(F)C(F)(F)C(F)(F)C(F)(F)C(F)(F)C(F)(F)F,inactive,
c1ccc2ncccc2c1,inactive,
NC(=O)N(O)[C@@H]1COc2cc(OCc3ccccc3)ccc21,inactive,
O=C(O)c1cccc(C[C@@H]2COc3ccc(OCc4nc5cc(F)ccc5s4)cc3[C@@H]2O)c1,inactive,
CCc1ccc(O)c(C(C)(C)C)c1,,30.9 µM (active)
FC(F)(F)COC(OCC(F)(F)F)OCC(F)(F)F,inactive,
C[C@@H](Oc1ccc(CNC(=O)c2cccnc2Oc2ccc3c(c2)OCO3)c(F)c1)C(=O)O,inactive,
C[Si](C)(C)C(F)(F)C(F)(F)C(F)(F)F,inactive,
CCCCCOC(C)=O,inactive,
OCCOCCOCCO,inactive,
OCC(CO)(CO)CO,inactive,
Cc1cccc(O)c1C,inactive,
O=S(=O)(O)CCC(F)(F)C(F)(F)C(F)(F)C(F)(F)C(F)(F)C(F)(F)F,inactive,
O=C(NO)C1(NS(=O)(=O)c2ccc(Oc3ccc(F)cc3)cc2)CCOCC1,inactive,
CCCCCCCCCC,inactive,
CC1(C)C(=O)N(Cl)C(=O)N1Cl,inactive,

Compound,outcome,AC50
CCCCN1C(=O)[C@@H]([C@H](O)C2CCCCC2)NC(=O)C12CCN(Cc1ccc(Oc3ccc(C(=O)O)cc3)cc1)CC2,,14.9 µM (active)
Cc1ncc([C@@H](CCCCCCc2ccc3c(n2)NCCC3)CC(=O)O)cn1,inactive,
CCN(CC)C(=S)SSC(=S)N(CC)CC,,30.6 µM (active)
CCn1nc(C)c2c1C(=O)NCC(c1ccc(O)cc1)=N2,inactive,
O=C(O)c1cccc(C(=O)O)c1,inactive,
NC(=O)N1c2ccccc2C=Cc2ccccc21,inactive,
FC(F)C(F)(F)COCC1CO1 (stereo not given),inactive,
CCCCCCCCCCCCCCO,,30.5 µM (active)
OC(Cn1cncn1)(Cn1cncn1)c1ccc(F)cc1F,inactive,
CCCC(CCC)C(=O)O,inactive,
O=C(O)c1ccc2c(c1)nc(C(=O)NC1CCN(C3CC3)CC1)n2Cc1cc(-c2ccc(Cl)s2)on1,inactive,
CCCCCCCCN(C)C,inactive,
CC(C)C(=O)Nc1ccc([N+](=O)[O-])c(C(F)(F)F)c1,inactive,
CCOC(N)=O,inactive,
NC(=O)NN=Cc1ccc([N+](=O)[O-])o1,inactive,
CCCCCCCC1CCC(=O)O1 (stereo not given),inactive,
OCc1ccccc1,inactive,
COS(C)(=O)=O,inactive,
CC[C@H](C)C(=O)O[C@H]1C[C@H](O)C=C2C=C[C@H](C)[C@H](CC[C@@H](O)C[C@@H](O)CC(=O)O)[C@H]21,inactive,
Nc1ccn([C@@H]2O[C@H](CO)[C@@H](O)[C@@H]2O)c(=O)n1,inactive,

# Reference: PubChem BioAssay (EPA / NIEHS)
